Results reported in PubChem BioAssay (NCI).
About 83,000 compounds went through this panel and 20% of them were active in at least one assay; those are over-represented in the sample as a whole.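 Interpretation: 100, growth as untreated; towards 0, rising growth inhibition; 0, no net growth; 0 to -100, cell death. Compounds scoring below 10 were considered active.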 A number with no mark means an inactive call. Active and inactive are the calls of the source.

Key:
Assay in all cases: NCI-60 one-dose screen, 48 h (100 = growth as untreated, 0 = no growth, -100 = all killed)
Settings in all cases: 10 µM unless noted
[1] = system: RPMI-8226 leukemia
[2] = system: OVCAR-8 ovarian
[3] = system: OVCAR-5 ovarian
[4] = system: OVCAR-4 ovarian
[5] = system: SK-OV-3 ovarian
[6] = system: IGROV1 ovarian
[7] = system: OVCAR-3 ovarian
[8] = system: HS 578T breast
[9] = system: NCI/ADR-RES ovarian
[10] = system: T-47D breast
[11] = system: BT-549 breast
[12] = system: MDA-MB-435 melanoma
[13] = system: SW-620 colon
[14] = system: MCF7 breast
[15] = system: HCT-116 colon
[16] = system: HCC-2998 colon
[17] = system: KM12 colon

Structure (SMILES) | growth [1] | growth [2] | growth [3] | growth [4] | growth [5] | growth [6] | growth [7] | growth [8] | growth [9] | growth [10] | growth [11] | growth [12] | growth [13] | growth [14] | growth [15] | growth [16] | growth [17]
COc1ccc(-c2cncnc2N)cc1OC | 96.8% | 105% | 110% | 108% | -40.5% (active) | 111% | 115% | 107% | 105% | -95.7% (active) | 99.2% | 104% | 101% | 103% | 94.8% | 103% | 109%
COC(=O)/C(=C\c1ccc(OC)cc1)C(=O)N1c2ccccc2Sc2ccccc21 | 54.4% | 64.4% | 75.1% | 89.3% | 91.7% | 43.6% | 24.5% | 56.1% | 16.4% | 48.4% | -45.7% (active) | -57.8% (active) | 33.6% | 26.8% | 23.3% | 86.8% | –
N#Cc1c(NC(=O)c2cccc(C(F)(F)F)c2)sc2c1CCC(=O)C2 | -9.7% (active) | 10.4% | 12.9% | -80.7% (active) | 3.53% (active) | -50.7% (active) | -46.8% (active) | 1.32% (active) | 7.01% (active) | -21.6% (active) | -77.1% (active) | -74.6% (active) | -66.2% (active) | 7.82% (active) | -63.7% (active) | 27.2% | -21.3% (active)
O=C1NN(C(=O)c2ccc(O)cc2)C(c2ccccc2)=N/C1=C\c1cn(-c2ccccc2)nc1-c1ccccc1 | 90% | 97.2% | 94% | 95.3% | 92.6% | 91.5% | 112% | 99.8% | 99.7% | – | 94.7% | 105% | 110% | 96% | 95.7% | 104% | –
CCC(C)NCc1ccccc1 (configuration not stated) | 95.7% | 102% | 114% | 109% | 101% | 109% | 104% | 105% | 98.1% | 89.4% | 95.2% | 108% | 101% | 102% | 91.8% | 102% | –
Cc1nc2ccc(C(=O)NCc3cc(C(=O)O)c(C)o3)cc2nc1C | 108% | 96.6% | 99.7% | 95.4% | 80.2% | 106% | 101% | 96.8% | 106% | – | 96.1% | 96.2% | 99.3% | 101% | 95.5% | 98% | –
O=S(=O)(NCCNc1cc(-c2c(-c3cccc(O)c3)nc3sccn23)ccn1)c1ccc(Cl)cc1 | 41.1% | 51.1% | 107% | 40.4% | 75.1% | 54.1% | 64.2% | 63.9% | 87.6% | 26% | 50.2% | 24.8% | 89.2% | 47.8% | 57.4% | 102% | –
CCOc1cc(N)ccc1C(=O)NCCCN(CC)CC | 95.9% | 118% | 93.9% | 109% | 110% | 96.5% | 105% | 99.1% | 94.2% | 101% | – | 106% | 101% | 96.4% | 98% | 95.9% | 106%
CCO/C=N/C1=C(C#N)C(c2ccc(OC)cc2)c2c(c3ccccc3n(C)c2=O)O1 (configuration not stated) | 102% | 104% | 100% | 98.8% | 99.9% | 101% | 114% | 107% | 108% | 101% | 117% | 107% | 101% | 94.8% | 102% | 106% | 103%
Cc1nc(Nc2ccc(NC(=S)Nc3ccccc3)cc2)nc2nc(Nc3ccc(S(=O)(=O)O)cc3)[nH]c(=O)c12 | 79.2% | 49.8% | 103% | 113% | 98.3% | 72% | 139% | 111% | 106% | 87.3% | – | 105% | 116% | 102% | – | 118% | 120%
O=C(Nc1ccccn1)[C@H](O)[C@@H](O)C(=O)N1CCOCC1 | 106% | 96.7% | 118% | 123% | 105% | 105% | 107% | 104% | 104% | 100% | – | 111% | 110% | 110% | 99.3% | 116% | 108%
NC(=O)c1c(NC(=O)c2ccccn2)sc2c1CCC(=O)C2 | 1.88% (active) | 14.2% | 21.5% | -7.1% (active) | 95.6% | 29.9% | 7.94% (active) | 25.1% | 17.6% | 5.3% (active) | 5.57% (active) | 21.3% | 14.7% | 39.1% | 9.08% (active) | 81% | –
O=S(=O)(NCCNc1cc(-c2c(-c3cccc(O)c3)nc3sccn23)ccn1)c1ccc(Br)cc1 | 38.1% | 47.5% | 109% | 43.1% | 73.7% | 47.4% | 60.3% | 59.1% | 80.4% | 23.8% | 55.2% | 26.1% | 76.8% | 37.4% | 47.9% | 95.3% | 51.3%
Cc1c(C(N)=O)sc2nc(C)n(/N=c3\scc(-c4ccccc4)n3Cc3ccccc3)c(=O)c12 | -10.3% (active) | 14.7% | 47.9% | 33.5% | 58.6% | 10.9% | 4.32% (active) | -14.6% (active) | 18.9% | 34.7% | -6.7% (active) | 12.2% | 12.5% | 17.3% | 29.1% | 57.1% | 13.6%
CN=C1C=CC(=C(c2ccc(N(C)C)cc2)c2ccc(N(C)C)cc2)C=C1 | 0.425% (active) | -38.5% (active) | 17.4% | 7.52% (active) | -15.6% (active) | -12.7% (active) | -42.2% (active) | 32.6% | 10.9% | 3.04% (active) | -34.3% (active) | -51% (active) | 3.29% (active) | – | -7.21% (active) | -31% (active) | -76.2% (active)
Cc1nn(Cc2ccccc2)cc1C(=O)Nc1sc2c(c1C(N)=O)CCC(=O)C2 | -6.08% (active) | 20.3% | 73.8% | -7.95% (active) | 116% | 33.5% | 9.48% (active) | 28.8% | 72% | 10.5% | 10.4% | 16.7% | 13.4% | 13.6% | 6.74% (active) | 80.6% | 13.5%
CCN1CCN(c2ccc(Nc3cc(-c4cccnc4Nc4c(Cl)c(OC)cc(OC)c4Cl)ncn3)cc2)CC1 | 64.1% | 69.2% | 92.4% | 48.8% | 72.7% | 57.4% | 88.9% | 51.8% | 75.8% | – | 60.1% | 89.7% | 55% | 40.9% | 71.9% | 75.6% | 73.9%
C=C1C(=O)O[C@H]2[C@H]1CC/C(Cn1cc(CNCCc3c[nH]c4ccc(Cl)cc34)nn1)=C\CC[C@@]1(C)O[C@@H]21 | 9.44% (active) | 59.6% | 83.5% | 41.7% | 72.6% | 2.11% (active) | 11.9% | 83.4% | 102% | – | 74.7% | 68% | 2.69% (active) | 42.9% | 11.2% | 103% | 82.9%
CC(C)n1nc(C#Cc2cccc(NC(=O)c3cccc(C(F)(F)F)c3)c2)c2c(N)ncnc21 | -11.8% (active) | -12.7% (active) | -27.5% (active) | 11.4% | -51.6% (active) | -61.6% (active) | 1.38% (active) | -31.2% (active) | -13% (active) | – | 9.72% (active) | 2.12% (active) | 1.28% (active) | 14.4% | -50.6% (active) | 2.89% (active) | 3.28% (active)
